Growth data for 16 compounds are collected here from PubChem BioAssay (NCI).

The panel holds about 83,000 compounds, 20% with a hit somewhere; the sample as a whole holds those more often.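 Interpretation: 100, growth as untreated; towards 0, rising growth inhibition; 0, no net growth; 0 to -100, cell death. Compounds scoring below 10 were considered active.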 The source made the active and inactive calls.

The test system of the assay is HL-60(TB) leukemia. Kind of assay: NCI-60 one-dose screen, 48 h (100 = growth as untreated, 0 = no growth, -100 = all killed). To be noted: 10 µM unless noted.
Regarding `COc1cc(-c2nc(N3CCN(C)CC3)c3ccccc3n2)cc(OC)c1OC`, the growth is 67% (inactive).

With `Cc1ccc(-c2nc(C#N)c(S(=O)(=O)n3nc(C)cc3N)o2)cc1`, the growth was 16.6% (inactive).

`O=c1n(C2OC(CO)C(O)C2O)ccc2nccn12` (stereo unspecified): the growth was 101% (inactive).

As to `Cc1ccc(Nc2nc(-c3ccc(F)cc3)c(C#N)c(=O)n2C)cc1`, the growth is 90.1% (inactive).

Consider `COC(=O)c1cccc(Br)c1`, for which the growth is 81.6% (inactive).

As to `N#C/C(=C\c1ccc2c(c1)OCO2)c1ccccc1`, the growth was 62% (inactive).

Take `CC(C)(C)c1ccc(OCCCCCCCN2CCNCC2)cc1`: the growth is -40.7% (active).

With `CCN(CC)CCCNC(=O)c1c2c(n3ccccc13)C(=O)c1ncccc1C2=O`, the growth is -33.8% (active).

On to `CCC(C)NCC(=O)O` (stereo unspecified), for which the growth is 100% (inactive).

For `CCCCC(CCCCCC(CCCC)C1NC(C)Cc2cc(OC)c(OC)cc21)C1NC(C)Cc2cc(OC)c(OC)cc21` (stereo unspecified), the growth was -79.7% (active).

Take `O=C(Cn1cccc(Nc2ccccc2)c1=O)Nc1ccccc1`: the growth is 118% (inactive).

Consider `COc1cc(C(=O)CCCl)ccc1O`, for which the growth was 95.8% (inactive).

Take `[2H]C1([2H])CCN(C(=O)C2CC2)c2cc(NS(=O)(=O)c3ccc(-c4cccc(C(N)=O)c4)cc3)ccc21`: the growth was -0.857% (active).

`O=C(O)c1ccc(-n2cc(/C=N/Nc3ccc(Cl)cc3Cl)c(-c3ccccc3)n2)cc1`: the growth is -81.8% (active).

For `COc1ccc(C2Nc3ncnc(N)c3N=C3c4ccccc4C(=O)C32)cc1` (stereo unspecified), the growth is 58.8% (inactive).

As for `Cc1ccc(C2=NN(c3ccc(S(=O)(=O)NC(=O)NCc4ccccc4)cc3)C(c3ccc(N(C)C)cc3)C2)c(C)c1` (stereo unspecified), the growth is -1.6% (active).
